Results published in PubChem BioAssay (NCI).
The panel holds about 79,000 compounds, 15% with a hit somewhere; the sample as a whole holds those more often. The source made the active and inactive calls. Rule as the data show it: active = growth inhibition above about 70%; inactive = the rest.

Experiments:
[1] = NCI Yeast Anticancer Drug Screen. Data for the rad50 strain (AID 155);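 also: 0% = growth of vehicle-only cultures of the same strain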; details: S. cerevisiae rad50 strain growth inhibition; at 50.0 µM; stronger effect = higher value
Summary of the method: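 DNA repair mutant yeast, compound exposure, growth read-out; inhibition is taken relative to vehicle.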

[2] = NCI Yeast Anticancer Drug Screen. Data for the mec2-1 strain (AID 157); details: S. cerevisiae mec2-1 strain, at 50.0 µM, stronger effect = higher value
Summary of the method: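 Test agents were screened against the mec2-1 yeast strain, with defined DNA repair or cell cycle alteration. Growth was scored as inhibition against vehicle-only controls.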

[3] = NCI Yeast Anticancer Drug Screen. Data for the sgs1 mgt1 strain (AID 161);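 also: 0% = growth of cultures given vehicle only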; details: S. cerevisiae sgs1 mgt1 strain, at 50.0 µM, stronger effect = higher value
Summary of the method: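 Test agents were incubated with a DNA-repair-mutant yeast strain. Growth was then read and compared against vehicle-treated controls.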

[4] = NCI Yeast Anticancer Drug Screen. Data for the cln2 rad14 strain (AID 165);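 also: 0% = growth equal to vehicle treated cultures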; details: S. cerevisiae cln2 rad14 strain, at 50.0 µM, stronger effect = higher value
Summary of the method: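 Growth of compound-exposed yeast (cln2 rad14 genotype) measured and expressed as inhibition relative to vehicle.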

[5] = NCI Yeast Anticancer Drug Screen. Data for the bub3 strain (AID 167); details: S. cerevisiae bub3 mutant strain, at 50.0 µM, stronger effect = higher value
Summary of the method: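 In this screen, a yeast mutant lacking normal mitotic checkpoint function is challenged with compound. Relative growth versus vehicle gives the inhibition value.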

[6] = NCI Yeast Anticancer Drug Screen. Data for the mlh1 rad18 strain (AID 175); details: S. cerevisiae mlh1 rad18 strain growth inhibition; at 50.0 µM; stronger effect = higher value
Summary of the method: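 In this whole-cell yeast screen, a strain with altered DNA damage repair is challenged with compound, and its growth is measured against matched vehicle-treated controls.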

Measured: growth inhibition

COc1ccc(C(C)c2cc(OC)c(OC)cc2OC)cc1 (stereo unspecified)
inactive: [1] 17.6% | [2] 10.8% | [3] 25.6% | [4] -29.2% | [5] 44.2% | [6] 37.8%

CCCCCCOC(=O)/C=C1/OC(=O)c2ccccc21
inactive: [1] -12.2% | [2] -15.5% | [3] 2.15% | [4] -60.5% | [5] 11.4% | [6] -16.4%

COC(=O)CCc1c[nH]c2ccc(N)cc12
inactive: [1] -12.8% | [2] -31.2% | [3] -14.8% | [4] 18.2% | [5] -14.5% | [6] -13.7%

O=S(=O)(NOCCCCONS(=O)(=O)c1ccccc1)c1ccccc1
active: [4] 92.1%
inactive: [1] 27.6% | [2] 17.6% | [3] 11.2% | [5] 26.3% | [6] -6.15%

Cc1ccc(-c2cc(=O)c3cc(C)c(C)c(C(=O)O)c3o2)cc1[N+](=O)[O-]
inactive: [1] -20.7% | [2] -5.1% | [3] -1.05% | [4] 12.2% | [5] 2% | [6] 31.1%

CC(O)CNc1ncnc2c1cnn2C (stereo unspecified)
inactive: [1] -4.1% | [2] -24.9% | [3] -10.2% | [4] 8.8% | [5] -4.3% | [6] 12.8%

CCOC(=O)/C(C#N)=C\NC(=O)NC
inactive: [1] 3% | [2] 2.3% | [3] 2.2% | [4] -18.4% | [5] -5.25% | [6] -0.5%

Cc1cc2c(s1)C(=O)c1sccc1C2=O
active: [1] 89.7% | [2] 90.8% | [3] 89.8% | [4] 91.5% | [5] 87.2% | [6] 89%

O=C(O)c1ccc(N=Nc2ccccc2)cc1
inactive: [1] -4.4% | [2] 14.9% | [3] 20.9% | [4] 0.3% | [5] -5.1% | [6] 2.75%

Cc1ccccc1NC(=S)NC(=O)c1ccccc1
inactive: [1] 30.9% | [2] 19.2% | [3] 62.8% | [4] -34.8% | [5] 64% | [6] 48.2%

COC(=O)C(Cc1cc(OC)c(OC)c(OC)c1)(NC(=O)c1ccccc1)P(=O)(OC)OC (stereo unspecified)
inactive: [1] -14.2% | [2] -1.75% | [3] -38.4% | [4] -51.6% | [5] 1.05% | [6] -9.7%

O=C(Cc1ccccc1)NCc1ccccc1Cl
inactive: [1] -1.05% | [2] 9.2% | [3] 5.65% | [4] 0.05% | [5] 9.75% | [6] 6.05%

Cc1ccc(C2=C(c3ccc(C)cc3)CS(=O)(=O)C2)cc1
inactive: [1] 22.2% | [2] -5.55% | [3] -0.4% | [4] -6% | [5] -18.8% | [6] -26.1%

NC(=O)OCc1c(-c2ccccc2)nn(-c2ccccc2)c1COC(N)=O
inactive: [1] -26.2% | [2] -31% | [3] -18.5% | [4] -19.6% | [5] 1.05% | [6] -16.2%

O=C(O)C(c1cccs1)C1(O)CCCCC1 (stereo unspecified)
inactive: [1] -0.75% | [2] -7.2% | [3] -2.25% | [4] -1.65% | [5] -2.5% | [6] -5.3%

CN(C)c1ccc(C2NC(c3ccccc3)c3c(ccc4ccccc34)O2)cc1 (stereo unspecified)
inactive: [1] 8.5% | [2] 2.45% | [3] -12.7% | [4] -22.8% | [5] 2.5% | [6] 0.95%

CC(=O)OC1CCC(OC(C)=O)[C@H]2[C@@H]1[C@@H]1S[C@H]2c2ccccc21 (stereo partly specified)
inactive: [1] 1% | [2] -1.55% | [3] -0.45% | [4] 11.1% | [5] 12.2% | [6] -1.15%

COC(=O)C1C2OC(C(Br)C2Br)C1C(=O)OC (stereo unspecified)
inactive: [1] -12.1% | [2] -9.5% | [3] -1.15% | [4] -1.95% | [5] -1.65% | [6] -10.2%

Nc1cc(N)cc([N+](=O)[O-])c1
inactive: [1] -9.75% | [2] -16.4% | [3] -8% | [4] -13.7% | [5] 8.8% | [6] 15.2%

COc1ccc(C(O)c2ccc(OC)cc2)cc1
inactive: [1] -10.8% | [2] -16.6% | [3] -23.9% | [4] 10.1% | [5] -22.3% | [6] -7.6%

O=C(OCCO)c1ccccc1O
inactive: [1] 2.95% | [2] -0.8% | [3] -34% | [4] 3.3% | [5] -0.9% | [6] 1.35%

C/C(=N/N(C)c1ccccc1)C(C)C
inactive: [1] 14.5% | [2] -6.75% | [3] 3.45% | [4] 1.6% | [5] 24.4% | [6] 10.7%

COC1OC2COc3ccccc3OC2C2C1N2C(N)=S (stereo unspecified)
inactive: [1] 3.4% | [2] 22.5% | [3] 16.7% | [4] 1.65% | [5] 19.4% | [6] 12.9%

O=[N+]([O-])c1ccc(CN(Cc2ccc([N+](=O)[O-])cc2)c2ccc3c(c2)C(O)c2ccccc2-3)cc1 (stereo unspecified)
inactive: [1] 9.95% | [2] 1% | [3] 7.8% | [4] 7.85% | [5] 1.8% | [6] 12.2%

N#CC1CCCCC(=O)N1 (stereo unspecified)
inactive: [1] 3.55% | [2] 2.2% | [3] -2.05% | [4] -3.6% | [5] -1.2% | [6] -1.55%

COc1nc2[nH]ccc2c(=O)n1C
inactive: [1] -10.9% | [2] -20.1% | [3] -9.1% | [4] 10.3% | [5] -10.4% | [6] 17.4%

Cc1cc(C(O)CNCCn2cnc3c2c(=O)n(C)c(=O)n3C)ccc1O (stereo unspecified)
inactive: [1] 38.8% | [2] -1.95% | [3] 19.4% | [4] 25.1% | [5] -4.95% | [6] 12.3%

OC(C#Cc1ccccc1)(C#Cc1ccccc1)/C=C/c1ccccc1
inactive: [1] 17.1% | [2] -5% | [3] -5.85% | [4] -7.95% | [5] -9.15% | [6] 11.5%

Nc1ccccc1Nc1ccncc1
inactive: [1] -3% | [2] 11.2% | [3] -1.7% | [4] -26.9% | [5] -23.8% | [6] -5.7%

CN(C)c1ccc(NN=C2SC(=Nc3ccccc3)C(=Nc3ccccc3)S2)cc1
inactive: [1] 41.5% | [2] -17.9% | [3] -10.2% | [4] 18.1% | [5] 25.2% | [6] 8.15%

O=C1C=CC(=CC=C2C=CN(CCCCCCO)C=C2)C=C1
inactive: [1] 18.4% | [2] 6.05% | [3] 26.2% | [4] 13.8% | [5] 8.65% | [6] 16.1%

CC1=CCC2(C#N)CCC1C2O (stereo unspecified)
inactive: [1] 15.2% | [2] 17.8% | [3] 8.1% | [4] 22.4% | [5] 10.4% | [6] 17.6%

O=c1cccc2c3ccccc3ccn12
inactive: [1] 22.9% | [2] 7% | [3] 15.3% | [4] 12.3% | [5] 15.3% | [6] 13.5%

Cn1c2nc(=O)n(-c3ccccc3)c(=O)c-2nc2c1CCCC2
inactive: [1] -4.95% | [2] -10.7% | [3] 1.55% | [4] -6.45% | [5] 3.9% | [6] -60.7%

COC(=O)c1ccccc1-n1c(-c2ccc([N+](=O)[O-])cc2)csc1=NC(=O)c1cccc([N+](=O)[O-])c1
inactive: [1] -2.15% | [2] -2.15% | [3] 19.4% | [4] -1.05% | [5] -1.15% | [6] 12.7%

O=[N+]([O-])c1ccc(C=Nc2ccccc2)cc1
inactive: [1] 41.1% | [2] 24.1% | [3] 30.9% | [4] 11.9% | [5] 1% | [6] 26.4%

Nc1cccc2c1C(=O)OC2=O
inactive: [1] -6.6% | [2] -6.2% | [3] -10.2% | [4] -5.7% | [5] -3.45% | [6] 3.85%

CCCCCCCC/C=C/CCCCCCCC(=O)N(C)CC(=O)O
inactive: [1] -18.6% | [2] -17% | [3] 10.8% | [4] -29.1% | [5] 22.5% | [6] -8.05%

CC1(C)CC(O)CC(O)C1 (stereo unspecified)
inactive: [1] -4.3% | [2] -0.55% | [3] -0.2% | [4] 14.1% | [5] -0.15% | [6] -6.9%

C/C(=N/NC(N)=S)c1c[nH]c(=O)[nH]c1=O
inactive: [1] -3% | [2] -16.6% | [3] -4.45% | [4] -9.6% | [5] -5.95% | [6] -7.35%

CC(C)(C)C(=O)N/N=C\c1ccc([N+](=O)[O-])s1
inactive: [1] 13.1% | [2] -7.3% | [3] 20.4% | [4] 38.7% | [5] 13.1% | [6] 40.5%
